# A selection: hits, their analogues and other compounds. The true share with any hit is near 1.9%.
# HTR5A ag ctr = counter-screen for OPRM1-OPRD1 agonists: human HTR5A agonism; P47898; HTR5A agonist assay, luminescence, cell-based; activation, % at 9.3 µM; 0.61% of 340,000 active; in the data active = activation mostly above about 9.5%, no sharp cut-off; inactive = mostly below about 7.6%;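 note: 0% = cells with vehicle only and 100% = reference agonist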
# HTR5A inv ctr = HTR5A inverse agonism, opioid heterodimer counter-screen. HTR5A cell line, luminescence. inhibition, % at 9.3 µM. 0.083% of 340,000 active. AID 504634; in the data active = inhibition mostly above about 23%, no sharp cut-off; inactive = mostly below about 18%;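 note: 0% = cells with DMSO and 100% = no-cell wells with DMSO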
# MOR-DOR inv ag = inverse agonist of human OPRM1-OPRD1 heterodimerization | cell-based MOR-DOR heterodimer luminescence, inverse agonism | inhibition, % at 9.3 µM | 0.21% of 340,000 active; in the data active = inhibition above about 22%, passing the limit was not always enough;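 note: 0% = cells with DMSO and 100% = wells without cells with DMSO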
# Target sequence (P35372 whole entry, looked up): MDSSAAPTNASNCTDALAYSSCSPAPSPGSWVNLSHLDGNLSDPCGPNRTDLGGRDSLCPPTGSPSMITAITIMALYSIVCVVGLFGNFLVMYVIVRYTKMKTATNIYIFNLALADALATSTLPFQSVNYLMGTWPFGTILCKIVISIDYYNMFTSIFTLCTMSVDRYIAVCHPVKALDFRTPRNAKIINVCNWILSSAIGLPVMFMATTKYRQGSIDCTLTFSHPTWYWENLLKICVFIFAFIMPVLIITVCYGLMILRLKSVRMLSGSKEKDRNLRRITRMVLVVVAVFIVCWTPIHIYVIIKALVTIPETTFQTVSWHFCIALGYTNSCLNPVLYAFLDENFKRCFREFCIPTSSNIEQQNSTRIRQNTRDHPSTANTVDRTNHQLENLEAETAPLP
# Target sequence (P41143 whole entry, looked up): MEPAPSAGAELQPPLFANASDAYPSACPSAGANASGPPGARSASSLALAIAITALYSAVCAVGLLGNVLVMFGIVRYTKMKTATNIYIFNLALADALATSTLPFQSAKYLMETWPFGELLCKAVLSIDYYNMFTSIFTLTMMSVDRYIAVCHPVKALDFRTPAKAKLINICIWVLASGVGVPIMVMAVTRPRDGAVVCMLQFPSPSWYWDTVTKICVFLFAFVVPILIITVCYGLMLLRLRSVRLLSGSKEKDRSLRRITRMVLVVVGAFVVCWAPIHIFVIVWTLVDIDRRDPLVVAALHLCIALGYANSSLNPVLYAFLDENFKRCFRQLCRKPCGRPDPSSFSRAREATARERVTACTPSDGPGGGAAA
# MsrA inhibitor = inhibits bovine methionine sulfoxide reductase A; inhibition, % at 15.5 µM; AID 651718; purified bovine MsrA, absorbance read-out; 0.75% of 360,000 active; in the data active = inhibition above about 4.5%;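 note: 0% = vehicle wells with enzyme and 100% = reference inhibitor wells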
# MOR-DOR ag = OPRM1-OPRD1 heterodimerization agonism; P35372+P41143; cells, luminescence; activation, % at 9.3 µM; 0.3% of 340,000 active; AID 504326; in the data active = activation above about 18%;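 note: 0% = vehicle-treated cells and 100% = reference agonist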
# bovine MsrA act = activates bovine MsrA enzyme | purified bovine MsrA, absorbance read-out | activation, % at 10.6 µM | 0.3% of 360,000 active; in the data active = activation above about 7.5%;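 note: 0% = vehicle and 100% = reference activator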
# Active calls of the source: *; x = no result shown.
SMILES,HTR5A ag ctr,HTR5A inv ctr,MOR-DOR inv ag,MsrA inhibitor,MOR-DOR ag,bovine MsrA act
O=C(CC(Nc1ccccc1)C(=O)O)c1ccccc1 (stereo not given),0.4,0.0,2.0,0.2,-0.4,-8.8
O=C1c2ccccc2-c2onc3ccc(N4CCCC4)c1c23,6.3,-3.5,-97.2,0.4,18.9*,-8.4
COCCN(CCOC)C(=O)[C@H](CCc1ccccc1)NC(=O)[C@H]1O[C@@H](n2cnc3c(N)ncnc32)[C@H](O)[C@@H]1O,x,x,x,1.3,x,x
O=C(c1ccc(Cl)c(S(=O)(=O)N2CCCC2)c1)N1CCN(c2ccccn2)CC1,11.8*,-66.2,-13.9,-1.7,2.7,0.5
COc1cc(/C(C)=N/NC(=O)c2ccc(CSc3nncn3C)cc2)cc(OC)c1OC,10.4*,-28.4,-10.6,1.1,2.0,2.8
CCOC(=O)C1CCCN(C(=O)C2c3ccccc3Oc3ccccc32)C1 (stereo not given),12.3*,13.9,2.5,1.0,-0.5,-0.1
CC(=O)c1ccc(-c2ccc(C(=O)N3CCN(c4ccc(F)cc4)CC3)o2)cc1,5.3,11.7,-5.4,1.5,1.1,-4.8
CCN(CC)CC(=O)Nc1sc2c(c1C(=O)c1ccccc1OC)CCC2,11.2*,-28.6,-16.3,0.9,3.5,-2.7
Cc1cc(O)cc(=O)n1-c1ccc(OC(F)F)cc1,x,x,x,-0.2,x,x
CC(C)(C)c1ccc(NC(=O)COC(=O)C2CCCC2)cc1,2.8,-10.0,-46.8,0.6,8.9,-0.7
Cn1c(-c2ccc(-c3ccccc3)cc2)c[nH]c1=S,-10.4,45.9*,41.0*,-0.7,-6.9,1.7
COc1ccc2c(c1)[C@@]1(OCCC=C[C@H]1C)C(=O)N2C/C=C(\C)CCC=C(C)C,x,x,x,0.3,x,x
O=C(/C=C/c1ccc(Br)cc1)NC1CCCCCC1,13.7*,-18.4,-7.3,-0.3,1.4,-1.6
Cc1cc(C)c(S(=O)(=O)N2CCCCC2)c(C)c1N(C)S(=O)(=O)c1ccccc1,0.7,2.4,-1.4,0.4,0.2,9.7*
O=[N+]([O-])c1ccc(/C=N/Nc2nc(NCc3ccccc3)nc(N3CCOCC3)n2)cc1,-3.8,9.4,-14.0,0.9,2.7,-4.3
CC(=O)Nc1ccc(/C=C(\C#N)C(=O)NC2CCCCC2)cc1,0.2,-0.5,-1.1,4.6*,0.2,-1.0
COc1ccc(C=NNC(=O)NN=Cc2ccc(OC)c(OC)c2)cc1OC,-2.8,11.5,-0.7,2.8,0.1,-5.1
C=CCOC(=O)Nc1nc(CCNC(=O)OC(C)(C)C)c(C(=O)O)s1,x,x,x,0.7,x,x
CC(C)[C@@H](C)/C=C/[C@@H](C)[C@H]1CC[C@@H]2[C@]1(C)CCC1[C@]23C=C[C@]2(C[C@@H](O)CC[C@]12C)N(C(=O)Cc1ccccc1)O3 (stereo not given in full),x,x,x,-0.4,x,x
CC(C)(C)C1CCC(=NNc2nc3ccccc3[nH]2)CC1 (stereo not given),-0.6,1.5,6.8,1.5,-1.2,-3.5
Cc1cccc(NC(=O)CNC(=O)[C@@H](Cc2ccccc2)NC(=O)[C@H]2O[C@@H](n3ccc(=O)[nH]c3=O)[C@H](O)[C@@H]2O)c1C,x,x,x,0.9,x,x
Cc1cc(C(=O)COC(=O)C2=COCCO2)c(C)n1-c1ccc2c(c1)OCO2,-3.6,-0.9,3.9,-0.3,-0.7,-2.7
CC1OC(CC(=O)O)CC2=C1C(=O)c1c(O)cccc1C2=O (stereo not given),-5.5,21.0,-130.5,9.9*,29.8*,66.9*
COc1ccc(S(=O)(=O)Cc2ccc(C(=O)N3CC(C)CC(C)C3)o2)cc1 (stereo not given),13.2*,-36.4,-0.2,0.4,0.0,-0.9
COCCCNC(=O)C[C@H]1C[C@@]2(C(=O)OC)C(=C[C@H](C(C)C)O[C@@H]2C2CC2)N(Cc2ccccc2)C1=O,x,x,x,-0.2,x,x
SMILES,HTR5A ag ctr,HTR5A inv ctr,MOR-DOR inv ag,MsrA inhibitor,MOR-DOR ag,bovine MsrA act
Cc1ccc(C(=O)C2C(=O)C3CCC2C3)cc1 (stereo not given),x,x,x,-0.3,x,-2.7
COc1ccc(C2CC(=O)C(C3NCCc4ccccc43)=C(O)C2n2cncn2)cc1 (stereo not given),11.1*,-30.3,-3.2,-0.9,0.6,-14.1
O=C(CNc1cccc(C(F)(F)F)c1)N/N=C/c1cn(-c2ccccc2)nc1-c1ccccc1,0.3,15.2,0.7,4.6*,-0.1,-8.1
CC(=O)Nc1ccc(Nc2nc3ccccc3nc2NS(=O)(=O)c2ccccc2)cc1,12.0*,13.1,12.0,1.9,-2.2,-5.9
COC(=O)[C@@]12C[C@@H](CC(=O)NCCCCc3ccccc3)C(=O)N(Cc3ccc4c(c3)OCO4)C1=CCC(C)(C)C2,x,x,x,0.0,x,x
Cc1ccccc1OCCc1c(C)[nH]c(=S)[nH]c1=O,12.3*,-3.4,21.9,-0.5,-4.6,-1.9
CC1=C/C(=C(\c2cc(C)c(O)c(Br)c2)c2ccccc2S(=O)(=O)O)C=C(Br)C1=O,-11.1,8.0,28.0*,0.7,-5.5,-3.1
COc1cccc(-c2cc(CNC(=O)[C@H]3O[C@@H](n4cnc(C(N)=O)n4)[C@H](O)[C@@H]3O)no2)c1,x,x,x,0.7,x,x
Cc1cccc(NC(=S)N(CCN(C)C)Cc2cc3cc(C)cc(C)c3[nH]c2=O)c1,-0.9,3.2,0.9,0.4,-0.2,-3.5
Cc1ccc(Cn2ccsc2=NC(=O)CCl)cc1,92.5*,-46.0,-294.1,-1.1,59.1*,-1.0
CCC(C)n1c(=O)c(C(=O)Nc2ccccc2S(N)(=O)=O)c(O)c2ccccc21 (stereo not given),9.0*,7.6,-25.2,-0.1,4.2,-0.6
COC(=O)C1=C(C)N(Cc2ccc(Br)cc2)C(=S)NC1c1ccccc1 (stereo not given),x,x,x,1.4,x,x
CC(=O)COc1cc2c(-c3cc4ccccc4o3)cc(=O)oc2cc1C,2.9,-10.8,-2.9,7.1*,0.6,-0.9
O=C1c2ccccc2C(=O)N1CC1c2ccccc2CCN1C(=O)CN1CCOCC1 (stereo not given),10.6*,-27.2,-0.5,-1.3,0.1,-1.3
CCc1cc2c(nc1CC)CCCN2S(=O)(=O)c1c(C)noc1C,x,x,x,0.6,x,x
CC(C)CC(=O)Nc1cccc2c1C(=O)N(c1ccccc1)C2=O,-4.2,10.8,1.1,-0.5,-0.2,-0.5
Cc1ccc(S(=O)(=O)Nc2cccc3ncccc23)s1,-6.5,27.0,43.7*,x,-7.5,-0.5
Cc1cc2c(cc1C)-n1nnnc1C(N1CCN(C(=O)OCc3ccccc3)CC1)C(=O)N2 (stereo not given),x,x,x,0.9,x,x
CC(=O)N(C)c1ccc(N=Nc2c(C)[nH]n(C(N)=S)c2=O)cc1,-7.1,4.1,20.3,4.1,-4.3,-5.3
O=C(Nc1ncccn1)c1cc(-c2cccc(Br)c2)nc2ccccc12,2.0,-4.8,11.7,0.4,-2.6,-3.7
O=C1C2C3CCC(C3)C2C(=O)N1c1ccc(OS(=O)(=O)c2ccccc2)cc1 (stereo not given),12.7*,-2.1,-12.8,0.3,2.6,-12.9
O=C1N/C(=C/c2cccn2-c2ccc(F)cc2)C(=O)N1Cc1ccccc1F,11.9*,22.0,-22.6,1.1,3.6,-13.0
CCOC(=O)N1CCN(c2ccc(C(C)=O)cc2F)CC1C (stereo not given),-2.7,7.3,5.0,4.6*,-0.7,-4.5

# High-throughput results deposited in PubChem BioAssay by The Scripps Research Institute Molecular Screening Center.
